Data from PubChem BioAssay AID1159580 (chemical genetic matrix, 2015).
About 2,000 (36%) of roughly 5,500 compounds were called active. Another 18% or so got no clear call; they are omitted. Rule as the data show it: active = normalized growth mostly below about 0.91 (no sharp cut-off); inconclusive = no clear call, values can overlap the other calls; inactive = mostly above about 0.92. This is one part of the list.

Experiment: chemical genetic growth profiling, strain panel (AID 1159580);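 also: tested at 20 µM; growth read once vehicle control cultures reached saturation at 30 °C; 1 = growth at the plate median or of vehicle wells; lower values mean less growth of the strain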
Conditions: S. cerevisiae deletion strains, growth OD

Measured: normalized growth

COCCCCC(=NOCCN)c1ccc(C(F)(F)F)cc1
inactive: locus YAL040C, strain CLN3, stronger effect = lower value 0.994 | locus YCL061C, strain MRC1 (second series), stronger effect = lower value 0.997 | locus YDR363W, strain ESC2, stronger effect = lower value 0.975 | locus YER002W, strain NOP16, stronger effect = lower value 1 | locus YJR075W, strain HOC1, stronger effect = lower value 0.992 | locus YNL153C, strain GIM3, stronger effect = lower value 1.02 | locus YNL175C, strain NOP13, stronger effect = lower value 1.01 | locus YNL197C, strain WHI3, stronger effect = lower value 1 | locus YNL224C, strain SQS1, stronger effect = lower value 1.02 | locus YNL322C, strain KRE1, stronger effect = lower value 0.988 | locus YOR083W, strain WHI5 (second series), stronger effect = lower value 0.993
